The values below come from PubChem BioAssay (NCATS).

Inconclusive results are not listed. A number with no mark means an inactive call. Calls of active or inactive are those of the source. Calls follow the shape of the dose curve; as a rule, active = well fitted curve in the direction sought with a large enough effect; inconclusive = small, poorly fitted or top-dose-only effect, or another doubt; inactive = no such curve, though single readings can be large; an effect the other way counts as inactive or inconclusive.

A short description of the first assay: COV-362 Cancer Cell Toxicity qHTS against the NCATS CANVASS Library (AID 1347352). Also: % is scaled to controls: 0 for no effect and ±100 for the full control effect. Conditions: COV-362 viability, CellTiter-Glo luminescence, 72 h; series mostly up to 38.3 µM; activity change, negative = cytotoxicity: at the top concentration. The gist of the method:
(§1)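 Toxicity was measured as CellTiter-Glo luminescence after 72 h exposure to an 11-point compound series. Compound was added to 1000 cells/well 4 h after seeding.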
A general note: In qHTS, concentration-response curves come from the screen itself.
With `C/C(=C\CC/C(C)=C/CC[C@]1(C)CCc2cc(O)cc(C)c2O1)CC/C=C(\C)C(=O)O`, the “activity change, negative = cytotoxicity” value is 1.82%.

Turning to `CC(C)c1ccc2c(c1)CCC1[C@](C)(C(=O)O)CCC[C@]21C` (some centres undefined), the “activity change, negative = cytotoxicity” value is -2.99%.

As for `CC(=O)O[C@H]1C[C@@]2(C)[C@@H](CC[C@H]3[C@@]4(C)C=CC(=O)[C@@H](C)[C@@H]4[C@H](OC(C)=O)C(=O)[C@@]32C)/C1=C(\CCC=C(C)C)C(=O)O`, the “activity change, negative = cytotoxicity” value is 0%.

Consider `O=C(/C=C/C=C/c1ccc2c(c1)OCO2)N1CCCCC1`, for which the “activity change, negative = cytotoxicity” value was -11% [at 76 µM].

A further assay is described as follows: UWB1.289-WTBRCA1 Cancer Cell Toxicity qHTS against the NCATS CANVASS Library (AID 1347354). As to activity change, negative = cytotoxicity: % is scaled to controls: 0 for no effect and ±100 for the full control effect. Conditions: UWB1.289-WTBRCA1 viability, CellTiter-Glo luminescence, 72 h; series mostly up to 38.3 µM; activity change, negative = cytotoxicity: at the top concentration. Summed up:
as §1
As for `C/C(=C\CC/C(C)=C/CC[C@]1(C)CCc2cc(O)cc(C)c2O1)CC/C=C(\C)C(=O)O`, the “activity change, negative = cytotoxicity” value was 0.726%.

With `CC(C)c1ccc2c(c1)CCC1[C@](C)(C(=O)O)CCC[C@]21C` (some centres undefined), the call was inactive.

On to `CC(=O)O[C@H]1C[C@@]2(C)[C@@H](CC[C@H]3[C@@]4(C)C=CC(=O)[C@@H](C)[C@@H]4[C@H](OC(C)=O)C(=O)[C@@]32C)/C1=C(\CCC=C(C)C)C(=O)O`, for which the “activity change, negative = cytotoxicity” value was 2.99%.

Regarding `O=C(/C=C/C=C/c1ccc2c(c1)OCO2)N1CCCCC1`, the “activity change, negative = cytotoxicity” value was 3.86% [at 76 µM].

The nature of another assay: HPAF-II 24hr Apoptosis Induction qHTS against the NCATS CANVASS Library (AID 1347356). Also: 0% is about no effect. The following applies: HPAF-II caspase-3/7 Caspase-Glo luminescence; series mostly up to 46.1 µM; caspase activation: at the top concentration. Summed up: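 Caspase-Glo 3/7 luminescence, read after 15 min room-temperature development, measures apoptosis in HPAF-II cells treated 24 h at 37 degrees C with an 11-point concentration series; 500 cells/well; doxorubicin control.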
For `C/C(=C\CC/C(C)=C/CC[C@]1(C)CCc2cc(O)cc(C)c2O1)CC/C=C(\C)C(=O)O`, the “caspase activation” value is 3.25%.

Turning to `CC(C)c1ccc2c(c1)CCC1[C@](C)(C(=O)O)CCC[C@]21C` (some centres undefined), the “caspase activation” value was 1.9%.

In the case of `CC(=O)O[C@H]1C[C@@]2(C)[C@@H](CC[C@H]3[C@@]4(C)C=CC(=O)[C@@H](C)[C@@H]4[C@H](OC(C)=O)C(=O)[C@@]32C)/C1=C(\CCC=C(C)C)C(=O)O`, the “caspase activation” value was 0.759%.

Turning to `O=C(/C=C/C=C/c1ccc2c(c1)OCO2)N1CCCCC1`, the “caspase activation” value is -8.43% [at 91.4 µM].

Another assay is described as follows: HEK293 18hr Apoptosis Induction qHTS against the NCATS CANVASS Library (AID 1347357). Also: 0% is about no effect. Conditions: HEK293 caspase-3/7 Caspase-Glo luminescence; series mostly up to 46.1 µM; caspase activation: at the top concentration. The gist of the method:
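HEK293 cells (500 per well, DMEM with 10% FBS) were treated with natural products, incubated 18 hours at 37 degrees C, then caspase-3/7 activity was read by Caspase-Glo luminescence after 15 min at room temperature.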
Turning to `C/C(=C\CC/C(C)=C/CC[C@]1(C)CCc2cc(O)cc(C)c2O1)CC/C=C(\C)C(=O)O`, the “caspase activation” value was 0.991%.

`CC(C)c1ccc2c(c1)CCC1[C@](C)(C(=O)O)CCC[C@]21C` (some centres undefined): the “caspase activation” value was 5.08%.

Turning to `CC(=O)O[C@H]1C[C@@]2(C)[C@@H](CC[C@H]3[C@@]4(C)C=CC(=O)[C@@H](C)[C@@H]4[C@H](OC(C)=O)C(=O)[C@@]32C)/C1=C(\CCC=C(C)C)C(=O)O`, the “caspase activation” value is 4.85%.

For the molecule `O=C(/C=C/C=C/c1ccc2c(c1)OCO2)N1CCCCC1`, the “caspase activation” value is -8.39% [at 91.4 µM].

A further assay is described as follows: HPAF-II 12hr Apoptosis Induction qHTS against the NCATS CANVASS Library (AID 1347358). Also: 0% is about no effect. Conditions: HPAF-II caspase-3/7 Caspase-Glo luminescence; series mostly up to 46.1 µM; caspase activation: at the top concentration. Summed up: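 Caspase-3/7 activation by DEVD-substrate luminescence (Caspase-Glo 3/7, 15 min, room temperature) after a 12-hour compound exposure in 11 concentrations, of HPAF-II pancreatic cells seeded at 500/well in DMEM with 10% FBS.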
Take `C/C(=C\CC/C(C)=C/CC[C@]1(C)CCc2cc(O)cc(C)c2O1)CC/C=C(\C)C(=O)O`: the “caspase activation” value was 3.32%.

For the molecule `CC(C)c1ccc2c(c1)CCC1[C@](C)(C(=O)O)CCC[C@]21C` (some centres undefined), the “caspase activation” value was 1.35%.

On to `CC(=O)O[C@H]1C[C@@]2(C)[C@@H](CC[C@H]3[C@@]4(C)C=CC(=O)[C@@H](C)[C@@H]4[C@H](OC(C)=O)C(=O)[C@@]32C)/C1=C(\CCC=C(C)C)C(=O)O`, for which the “caspase activation” value was 3.84%.
